The source of these data is PubChem BioAssay (NCI).

Experiment [1] in a line: NCI Yeast Anticancer Drug Screen. Data for the rad50 strain (AID 155).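 Also: 0% = growth of vehicle-only cultures of the same strain.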 Particulars: S. cerevisiae rad50 strain growth inhibition; at 50.0 µM; stronger effect = higher value. The method, boiled down: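 A DNA repair-deficient yeast mutant serves as the test organism; compound-induced growth inhibition is calculated against vehicle-treated cells.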
The nature of experiment [2]: NCI Yeast Anticancer Drug Screen. Data for the mec2-1 strain (AID 157). Particulars: S. cerevisiae mec2-1 strain, at 50.0 µM, stronger effect = higher value. The method, boiled down: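 Each compound was tested on mec2-1 yeast, a strain altered in DNA damage repair or cell cycle control. Growth inhibition is reported relative to vehicle.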
Experiment [3] in a line: NCI Yeast Anticancer Drug Screen. Data for the sgs1 mgt1 strain (AID 161).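 Also: 0% = growth of cultures given vehicle only.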 As to conditions: S. cerevisiae sgs1 mgt1 strain, at 50.0 µM, stronger effect = higher value. Summed up:
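Test agents were incubated with a DNA-repair-mutant yeast strain. Growth was then read and compared against vehicle-treated controls.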

A short description of experiment [4]: NCI Yeast Anticancer Drug Screen. Data for the cln2 rad14 strain (AID 165).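 Also: 0% = growth equal to vehicle treated cultures.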 Particulars: S. cerevisiae cln2 rad14 strain, at 50.0 µM, stronger effect = higher value. Summed up:
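Test compounds were added to cln2 rad14 yeast cultures; inhibition of growth was then determined by comparison with vehicle treatment.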

A short description of experiment [5]: NCI Yeast Anticancer Drug Screen. Data for the bub3 strain (AID 167). Particulars: S. cerevisiae bub3 mutant strain, at 50.0 µM, stronger effect = higher value. Summed up: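 Inhibition values come from growth of compound-treated mutant yeast normalised to vehicle-treated controls.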
Experiment [6] can be described thus: NCI Yeast Anticancer Drug Screen. Data for the mlh1 rad18 strain (AID 175). As to conditions: S. cerevisiae mlh1 rad18 strain growth inhibition; at 50.0 µM; stronger effect = higher value. The method, boiled down: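 Inhibition values reflect reduced growth of mutant yeast versus vehicle-treated controls following compound exposure; the mutations affect DNA damage repair.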

This is part of a sample that, as a whole, favours compounds with a hit. Of some 79,000 tested, about 15% had one in any assay. Active and inactive are the calls of the source. Rule as the data show it: active = growth inhibition above about 70%; inactive = the rest.

Consider `Cc1cc(C)cc(N)c1`, for which the growth inhibition in experiment [1] is 1.7% (inactive); in experiment [2] it was -29.9% (inactive); in experiment [3], -5.1% (inactive); in experiment [4] it was -8.85% (inactive); in experiment [5] it was -5.25% (inactive); in experiment [6], -10% (inactive).
Regarding `c1ccc(B2OCC(C3OB(c4ccccc4)OC4COB(c5ccccc5)OC43)O2)cc1` (stereo not given), the growth inhibition was 32.5% (inactive) in experiment [1]; -2.45% (inactive) in experiment [2]; -1.2% (inactive) in experiment [3]; -30.9% (inactive) in experiment [4]; -23.2% (inactive) in experiment [5]; 23.6% (inactive) in experiment [6].
As for `O=C(Nc1ccccc1Cl)c1ccc([N+](=O)[O-])cc1`, the growth inhibition was 11.4% (inactive) in experiment [1]; 15.4% (inactive) in experiment [2]; 18.6% (inactive) in experiment [3]; 10.3% (inactive) in experiment [4]; 11.2% (inactive) in experiment [5]; 24.6% (inactive) in experiment [6].
Turning to `CCOC(=N)Cc1ccccc1`, the growth inhibition in experiment [1] was 3.7% (inactive); in experiment [2], 21.1% (inactive); in experiment [3] it was 4.6% (inactive); in experiment [4], -10.8% (inactive); in experiment [5] it was 23.4% (inactive); in experiment [6], -27.9% (inactive).
With `COc1ccc2nc3c([N+](=O)[O-])ccc(NCCCN(C)C)c3c(NCCCN(C)C)c2c1`, the growth inhibition is -5.15% (inactive) in experiment [1]; 9.3% (inactive) in experiment [2]; 11.7% (inactive) in experiment [3]; 38.3% (inactive) in experiment [4]; -28.4% (inactive) in experiment [5]; -1.6% (inactive) in experiment [6].
Consider `O=C1c2ccccc2C(=O)N1OCCCCON1C(=O)c2ccccc2C1=O`, for which the growth inhibition in experiment [1] was 10.8% (inactive); in experiment [2], -0.2% (inactive); in experiment [3], -19.9% (inactive); in experiment [4] it was 15.1% (inactive); in experiment [5] it was 1% (inactive); in experiment [6] it was -2.4% (inactive).
Regarding `Nc1cc(=O)[nH]c(SC2OC(CO)C(O)C2O)n1` (stereo not given), the growth inhibition is 29.1% (inactive) in experiment [1]; -9.6% (inactive) in experiment [2]; 9% (inactive) in experiment [3]; -44.1% (inactive) in experiment [4]; 0.1% (inactive) in experiment [5]; 17.6% (inactive) in experiment [6].
`C=CC(C)c1cccc(C=O)c1O` (stereo not given): the growth inhibition in experiment [1] is 0.3% (inactive); in experiment [2], -7.3% (inactive); in experiment [3] it was -0.3% (inactive); in experiment [4], -32% (inactive); in experiment [5] it was 17.8% (inactive); in experiment [6], 15.2% (inactive).
For `O=C1c2cc3c(cc2C(=O)c2ncccc21)CCCC3`, the growth inhibition in experiment [1] is 64.7% (inactive); in experiment [2] it was 48.4% (inactive); in experiment [3], 62.1% (inactive); in experiment [4], 10.3% (inactive); in experiment [5], 71.1% (active); in experiment [6], 76.1% (active).
For the compound `CC(C)CCCC(C)C1CCC2(C)C3=C(CCC12C)C1(C)Cc2nonc2C(C)(C)C1CC3` (stereo not given), the growth inhibition in experiment [1] was 20.9% (inactive); in experiment [2], 3.35% (inactive); in experiment [3] it was 3.3% (inactive); in experiment [4], 14.9% (inactive); in experiment [5] it was 0.55% (inactive); in experiment [6] it was 11.3% (inactive).
`O/N=C\c1cccc[n+]1Cc1ccc2ccccc2c1Br`: the growth inhibition was -1.7% (inactive) in experiment [1]; 1.95% (inactive) in experiment [2]; -7.55% (inactive) in experiment [3]; -7.05% (inactive) in experiment [4]; 10.7% (inactive) in experiment [5]; -1.75% (inactive) in experiment [6].
Consider `CC(C)(CCCOc1ccccc1)NC(=O)c1ccccc1`, for which the growth inhibition in experiment [1] was 17.2% (inactive); in experiment [2], -1.15% (inactive); in experiment [3], -3.5% (inactive); in experiment [4] it was 15.5% (inactive); in experiment [5], 15.3% (inactive); in experiment [6], 6.15% (inactive).
With `CC(C)(C)C(=O)OCC1C(=O)OCC1C(=O)N1Cc2cc3ccccc3nc2C1` (stereo not given), the growth inhibition in experiment [1] is -7.7% (inactive); in experiment [2], -19.9% (inactive); in experiment [3], 1.55% (inactive); in experiment [4] it was -13% (inactive); in experiment [5], -8.2% (inactive); in experiment [6] it was -16.2% (inactive).
Take `C=C(Cl)C(C)(Cl)CCC(Cl)C(C)(C)Cl` (stereo not given): the growth inhibition in experiment [1] is 21.9% (inactive); in experiment [2], 16.4% (inactive); in experiment [3] it was 29.6% (inactive); in experiment [4] it was 42.5% (inactive); in experiment [5], 32.2% (inactive); in experiment [6], 25.3% (inactive).
Turning to `CCOC(=O)C(CCCCS(=O)(=O)O)C(=O)OCC`, the growth inhibition in experiment [1] is -12.3% (inactive); in experiment [2] it was -9.35% (inactive); in experiment [3], -18.9% (inactive); in experiment [4], -35% (inactive); in experiment [5], -5.25% (inactive); in experiment [6] it was 11.2% (inactive).
On to `O=[N+]([O-])c1cc(C(F)(F)F)ccc1F`, for which the growth inhibition in experiment [1] was -16% (inactive); in experiment [2], -15.2% (inactive); in experiment [3], -2.3% (inactive); in experiment [4], -25.8% (inactive); in experiment [5], -12.4% (inactive); in experiment [6], -0.15% (inactive).
Consider `CCCn1c(SCC)c2ccccc2c1-c1nc(F)nc(F)n1`, for which the growth inhibition in experiment [1] was -11.8% (inactive); in experiment [2], -21.8% (inactive); in experiment [3] it was -6.75% (inactive); in experiment [4] it was 18.9% (inactive); in experiment [5], -20.7% (inactive); in experiment [6] it was 4.1% (inactive).
Consider `O=C1c2ccccc2-c2ccc(-n3c(=O)c4ccccc4c4ccccc4c3=O)cc21`, for which the growth inhibition in experiment [1] was 28.6% (inactive); in experiment [2], -1.7% (inactive); in experiment [3], 29.8% (inactive); in experiment [4], 16.1% (inactive); in experiment [5], 8.35% (inactive); in experiment [6] it was 25.4% (inactive).
Regarding `OCc1c(-c2ccccc2)oc(-c2ccccc2)c1CN1CCOCC1`, the growth inhibition was 11.9% (inactive) in experiment [1]; -0.95% (inactive) in experiment [2]; 6.55% (inactive) in experiment [3]; -11.9% (inactive) in experiment [4]; 12% (inactive) in experiment [5]; 9.2% (inactive) in experiment [6].
Take `NNC(=O)C1CCC(=O)N1S(=O)(=O)c1ccccc1` (stereo not given): the growth inhibition is -14% (inactive) in experiment [1]; -12.1% (inactive) in experiment [2]; -22% (inactive) in experiment [3]; 8.95% (inactive) in experiment [4]; -2.25% (inactive) in experiment [5]; -25.6% (inactive) in experiment [6].
